Results taken from the supplement of paper PMC3334620.
Whole data set: some 33,000 sequences, median “E-score (-0.5 to 0.5)” near -0.01, cut for the highest 2% near 0.26. The sample holds the highest values, similar sequences and a random draw of the others, so the mix is not that of the screen.

These sequences were tested against Ste12 (UniProt P13574) (assay: PBM E-score (8-mer binding enrichment) (E-score (-0.5 to 0.5)); higher = stronger / more preferred TF binding). Conditions: protein concentration: 200 nM; construct: GST-DNA-binding domain.
Method: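 Universal 'all 10-mer' protein binding microarrays (Agilent AMADID 015681) probed with GST-tagged S. cerevisiae TFs (full-length or DBD) made by in vitro transcription/translation (PURExpress), about 100-200 nM. Bound TF was detected with fluorescent anti-GST. Each ungapped 8-mer (which stands for itself and its reverse complement) is scored by the PBM enrichment score (E-score), a modified Wilcoxon-Mann-Whitney statistic from -0.5 to +0.5, computed with the Universal PBM Analysis Suite. Scale: above 0.35 generally sequence-specific binding.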

Sequence of UniProt P13574 (P13574 whole entry, the tested form may be a part): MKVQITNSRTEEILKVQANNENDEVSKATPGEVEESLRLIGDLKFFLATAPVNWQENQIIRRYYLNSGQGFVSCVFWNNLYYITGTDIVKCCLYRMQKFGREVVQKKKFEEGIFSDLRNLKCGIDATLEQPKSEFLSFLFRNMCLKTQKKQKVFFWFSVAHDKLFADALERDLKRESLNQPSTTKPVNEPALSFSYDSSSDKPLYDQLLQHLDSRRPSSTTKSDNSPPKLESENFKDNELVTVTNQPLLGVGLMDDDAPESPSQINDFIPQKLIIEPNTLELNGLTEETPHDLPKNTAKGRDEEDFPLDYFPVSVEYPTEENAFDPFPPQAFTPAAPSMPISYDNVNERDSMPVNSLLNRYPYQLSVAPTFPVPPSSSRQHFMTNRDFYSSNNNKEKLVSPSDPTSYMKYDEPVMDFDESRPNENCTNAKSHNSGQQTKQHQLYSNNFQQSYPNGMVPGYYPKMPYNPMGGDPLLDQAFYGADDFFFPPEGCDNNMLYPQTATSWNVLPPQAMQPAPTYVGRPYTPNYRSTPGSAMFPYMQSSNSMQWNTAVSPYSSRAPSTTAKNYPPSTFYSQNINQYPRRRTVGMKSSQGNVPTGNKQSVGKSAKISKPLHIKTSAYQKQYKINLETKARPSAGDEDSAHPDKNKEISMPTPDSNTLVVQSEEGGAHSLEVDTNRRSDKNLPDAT

| Sequence | PBM E-score |
| --- | --- |
| AGGTGATA | 0.0763 |
| CTCATTAA | 0.111 |
| AGAAATAA | 0.207 |
| CCCGTTTA | 0.0626 |
| CTAAAAGA | 0.0876 |
| CAATACCC | -0.00702 |
| AGGTTACT | 0.0862 |
| GACATAGA | 0.0743 |
| CGAGACAA | 0.0198 |
| GAACTTAA | 0.115 |
| CACGTGGG | -0.129 |
| TGGTGCAA | -0.18 |
| TTTAAAAA | 0.184 |
| GGACTAGA | -0.124 |
| AAACCTTC | -0.0506 |
| GTATCAGA | 0.119 |
| GAAACATA | 0.433 |
| ACCTTGGA | -0.197 |
| ACCGCCGC | 0.0865 |
| CGCCTAGC | -0.0616 |
| CCTGGCTA | -0.217 |
| AAATTGAA | 0.185 |

| Sequence | PBM E-score |
| --- | --- |
| GAGCTCCC | -0.0992 |
| GAGGTAGC | -0.239 |
| AATCAATG | 0.0688 |
| GGCTCACC | -0.244 |
| GAACGGTA | -0.17 |
| AACAATAC | 0.0824 |
| AACGATCG | 0.0136 |
| CCGCCTCC | -0.123 |
| ATTCAAAG | 0.145 |
| CACTATGG | -0.0915 |
| CCCACCCC | 0.391 |
| AAACATAA | 0.306 |
| GAAAGAAC | -0.00643 |
| CGTGAAAG | 0.0979 |
| GACAGCCC | -0.085 |
| CCGGTCTA | -0.191 |
| AAACTGTT | 0.162 |
| AACAATTA | 0.297 |
| AACGATTC | -0.0106 |
| CAAAGCGA | 0.0708 |
| CGAAACGA | 0.205 |
| GTACCGAA | 0.0964 |

| Sequence | PBM E-score |
| --- | --- |
| AGAAACAG | 0.0492 |
| TGTTTAAA | 0.26 |
| ACGCTCTC | -0.122 |
| ATTCCACG | -0.0633 |
| GTTGAAAC | 0.399 |
| GACTCACA | -0.201 |
| CCGCATCC | -0.0589 |
| AGGGTTTA | 0.00108 |
| GATTCGAA | 0.277 |
| TCGGCCGA | 0.0948 |
| CACCATGA | 0.0412 |
| ATAATACA | 0.318 |
| ACATCTAA | 0.114 |
| GTTTCGAA | 0.325 |
| AGGCCATA | -0.245 |
| AACTGGTA | -0.00841 |
| AGCGAGAT | 0.119 |
| ACCGTGAT | 0.0763 |
| ACTGAAAC | 0.477 |
| CCCCACCA | 0.102 |
| CGTTACAC | 0.122 |
| AATTCATG | 0.255 |

| Sequence | PBM E-score |
| --- | --- |
| CTTAAAAC | 0.352 |
| AAAAATTG | 0.263 |
| AAACCCCC | -0.122 |
| ATTCGAAA | 0.286 |
| GCCGACGA | 0.17 |
| ATTCGACG | 0.087 |
| CAATGAAA | 0.258 |
| GCCCTCGA | -0.216 |
| GGTGAAAA | 0.0914 |
| ATTTGCTA | 0.0107 |
| TCCAAAGA | 0.0392 |
| CCTTTTAA | 0.0649 |
| TATAAACA | 0.114 |
| AAGTTTCA | 0.437 |
| GTTTGACA | 0.0294 |
| ATATTAAG | 0.109 |
| TTTTAAAA | 0.329 |
| CAGAAAAG | 0.186 |
| AAGCAATA | 0.0028 |
| ACTTTGAT | 0.11 |
| CAATGTGC | -0.133 |
| ACTGCAAT | 0.109 |
